How the values were obtained:
Test in all cases: PBM binding z-score (relative to random genomic background probes); higher = stronger binding; sequences stand for … in GC…GCGATTGACAGCGTAGAATGAAGG
[1] = system: PPARg:RXRa DBDmut IVT, anti-RXR (DBD mutation: RXRa K156A/R161A, NR concentration 270 nM, RXRa partner concentration 90 nM)
In short: (§1)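 For binding z-scores, the reference was random background probes on custom Agilent 4×180K protein-binding microarrays. These arrays were incubated 1 h with ligand-free nuclear receptor dimers in PBS pH 7.4, 2% milk, 0.02% Triton X-100, 1 mM DTT, 0.2 mg/mL BSA and 0.4 mg/ml salmon testes DNA. Fluorescence was scanned after antibody detection of each partner (one per run) and regression-normalized.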

[2] = system: PPARg:RXRa IVT, anti-PPARg (NR concentration 270 nM, RXRa partner concentration 90 nM)
In short: as §1

[3] = system: PPARg homodimer (NR concentration 180 nM)
In short: as §1

[4] = system: PXR:RXRa (NR concentration 270 nM, RXRa partner concentration 90 nM)
In short: as §1

[5] = system: PXR homodimer (NR concentration 270 nM)
In short: as §1

[6] = system: RARa:RXR (NR concentration 270 nM, RXRa partner concentration 90 nM)
In short: as §1

[7] = system: RARa homodimer (NR concentration 270 nM)
In short: as §1

[8] = system: RARb:RXRa (NR concentration 270 nM, RXRa partner concentration 90 nM)
In short: as §1

Sequence | PBM binding z-score [1] | PBM binding z-score [2] | PBM binding z-score [3] | PBM binding z-score [4] | PBM binding z-score [5] | PBM binding z-score [6] | PBM binding z-score [7] | PBM binding z-score [8]
CCGAGTAGGTTACGAGGGGGCATTTAGTGCGAAT | 4.67 | 4.43 | 1.41 | 4.52 | 2.55 | 3.03 | 0.176 | 2.09
CCGAGTAGGTTACGAGGGGGCATTGAGTGCGAAT | 4.78 | 4.42 | 1.95 | 5.05 | 8.74 | 2.91 | 0.485 | 2.02
TCGAGTAGGTTACGGGGGCAGTCAGGGATGAAGA | 5 | 5.6 | 2.04 | 2.33 | 1.2 | 2.43 | 0.156 | 2.36
CCGAGTAGGTTACGAGGGGGCCTTCAGTGCGAAT | 4.2 | 4 | 1.59 | 1.73 | 0.533 | 1.56 | 0.0772 | 1.47
CTATGTAGGTTAAGAGGGTCATTCAGTTTGAAAG | 7.34 | 7.14 | 2.35 | 3.96 | 5.84 | 3.56 | 0.734 | 2.63
CCGAGTAGGTTACGAGAGGGCATTCAGTGCGAAT | 4.61 | 3.37 | 2.29 | 5.07 | 6.97 | 2.08 | -0.345 | 1.66
TCGAGTAGGTTACGGAGGCATTCAGGGATGAAGA | 3.09 | 3.05 | 0.325 | 0.0271 | -0.388 | 0.547 | -0.666 | 0.731
CTATGTAGGTTATGGGGGTCATTCAGTTTGAAAG | 7.32 | 7.49 | 4.13 | 6.22 | 12.9 | 6.28 | 1.72 | 3.67
CCGAGTAGGTTACGAGGGAGCATTCAGTGCGAAT | 4.73 | 3.51 | 0.106 | 0.602 | 0.000491 | 0.506 | -0.145 | 0.887
TCGAGTAGGCTACGGGGGCATTCAGGGATGAAGA | 2.36 | 3.36 | 0.299 | 1.77 | 0.484 | 1.43 | -0.44 | 0.961
CGGAGTAGGTTACGAGGGGGCATTCAGTGCGAAT | 6.26 | 7.82 | 1.69 | 5.02 | 6.07 | 3.15 | 0.639 | 2.54
CCGAGTAGGTTACGAGGGGGAATTCAGTGCGAAT | 4.48 | 4.06 | 0.811 | 1.55 | 0.309 | 1.23 | 0.123 | 1.26
CCGAGTAGGTTACGCGGGGGCATTCAGTGCGAAT | 4.28 | 4.82 | 1.38 | 5.72 | 7.61 | 3.67 | 0.0169 | 2.29
CCGCGTAGGTTACGAGGGGGCATTCAGTGCGAAT | 1.02 | 2.43 | 1.12 | 4.76 | 4.05 |  | -0.311 | 2.14
CCGAGTAGGTTCCGAGGGGGCATTCAGTGCGAAT | 1.28 | 2.13 | 1.1 |  | 6.61 | 2.14 | 0.637 | 1.3
TCGAGTAGGTTACGGGGCCATTCAGGGATGAAGA | 3.76 | 4.63 | 0.412 | 0.639 | -0.128 | 0.892 | -0.208 | 1.44
TCGAGTAGGGTACGGGGGCATTCAGGGATGAAGA | 4.21 | 5.82 | 1.54 | 3.3 | 1.96 | 2.86 | 0.475 | 2.37
CTATGTAGGTTAAGGGGGTCATACAGTTTGAAAG | 7.64 | 7.1 | 3.8 | 5.63 | 8.43 | 5.95 | 2.55 | 3.77
TCGAGTAGGTTACGGGGGCATTGAGGGATGAAGA | 5.26 | 6.02 | 2.89 |  | 1.71 |  | 0.325 | 2.69
TCGAGTAGGTTACGCGGGCATTCAGGGATGAAGA | 2.91 | 3.32 | 0.356 |  | -0.508 | 0.641 | -0.865 | 0.946
TCGAGTAGGTTACGGGGGCATTCAGGGATGAAGA | 4.99 | 5.99 | 1.92 |  | 1.53 | 2.98 | 1.5 | 2.61
TCGAGTAGGTTACGGGGGCTTTCAGGGATGAAGA | 4.35 | 4.61 | 0.803 | 1.87 | 0.25 | 1.99 | -0.0109 | 1.69
TCGAATAGGTTACGGGGGCATTCAGGGATGAAGA | 4.48 | 5.46 | 2.1 | 3.82 | 1.8 | 3.69 | 1.33 | 3.33
CTATGTAGGTTAAGGGGCTCATTCAGTTTGAAAG | 7.02 | 6.52 | 1.36 | 0.403 | 0.167 | 0.505 | 0.222 | 0.689
TCGAGTAGGTTACGGGGACATTCAGGGATGAAGA | 4.18 | 4.72 | 1.95 | 0.696 | -0.0868 | 1.17 | 0.0881 | 1.43
CTATGTAGGTTAACGGGGTCATTCAGTTTGAAAG | 7.65 | 7.78 | 2.41 |  | 12.2 | 6.06 | 0.661 | 3.57
CCGAGTAGGTCACGAGGGGGCATTCAGTGCGAAT | 6.96 | 7.42 | 2.44 |  | 4.34 | 4.38 | 1.07 | 4.58
CTATGTAGGTTAAGGGGGTCATTCGGTTTGAAAG | 6.81 | 7.73 | 4.23 | 5.97 | 12.4 | 6.04 | 1.33 | 3.54
CCGAGTAGGTTACGAGGGCGCATTCAGTGCGAAT | 4.97 | 4.85 | -0.00528 | 0.483 | -0.379 |  | -0.752 | 1.29

From the supplement of paper PMC6555819
